{"source": "PubChem BioAssay AID1347426", "about": "(Functional Genomics Laboratory (NCATS/FGL), 2020)", "note": "Out of some 31,000 sequences screened, about 1,400 (4.5%) were called active.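 The calls were made as follows: active = median seed-adjusted z-score above 1 or below -1; inactive = the rest.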 Many of the other results were omitted from the sample, so actives are more common in it than they were."}
{"test": "Novel Modifiers of Survival Motor Neuron (SMN) Protein: Gene Identification via Genome-wide siRNA Screen", "settings": "HEK293T SMN2-luciferase reporter, siRNA knockdown, 72 h; actives lie on both sides", "excerpt": "Spinal muscular atrophy (SMA) is the most common neuromuscular autosomal recessive disorder and one of the leading genetic causes of infant death. SMA results from mutations inducing loss of function or deletion in the survival of motor neuron-1 gene (SMN1), leading to deficiency of the survival motor neuron (SMN) protein. Although a second nearly identical gene, SMN2, is retained in humans, its expression primarily produces an aberrantly spliced isoform that is largely unstable and quickly degraded. We performed a genome-wide RNAi screen using a cell-based reporter assay to identify genes and pathways that modulate SMN protein stability. The screen identified over 200 genes that led to the greatest increase or decrease in luciferase expression.\nUsing HEK293T cells stably expressing a luciferase reporter that combines the promoter and splicing based cassettes in tandem with the major portion of the native SMN2 cDNA with luciferase, we performed a genome-wide RNAi screen to identify modulators of SMN protein levels. Luciferase is expressed when full-length SMN protein is generated with luminescence signal proportional to SMN protein levels. Our luciferase-based reporter assay was used to screen Ambion Silencer Select Human Druggable Genome siRNA library (10418 genes, 3 unique siRNAs per gene) using lipid-based reverse transfection.\nBriefly, 1 pmol of each siRNA was spotted to a well of a 384-well plate (Corning, Corning, NY) and 20 microL of serum-free DMEM containing […] of Lipofectamine RNAiMax (Life Technologies, Carlsbad, CA) was then added to each well. Transfected cells were maintained at 37 degrees C in 5% CO2 for 72 hours, 20 microL of ONE-Glo Reagent (Promega) was added to wells for luciferase quantification. Raw luminescence reads were normalized to Ambion(R) Silencer(R) Negative Control #2 siRNA, then log10 transformed. A robust statistical measure of median absolute deviation (MAD) to standardize siRNA activities from each screen. Common Seed Analysis was used to help prioritize clean hits as opposed to those appearing to arise from seed based off-target effects. Candidate modulators were defined as the genes having a MAD score greater than 1.0 or less than -1.0."}
{"sequence": "AAGCUAUUGUGAUCUCUGATT against ZBTB3", "median seed-adjusted z-score": "-0.0419 (inactive)"}
{"sequence": "GGCUAUAUCGUCACAAUGATT against ABCA4", "median seed-adjusted z-score": "-1.09 (active)"}
{"sequence": "GUGGUCACUUGGUUCCAGATT against LBX2", "median seed-adjusted z-score": "0.538 (inactive)"}
{"sequence": "CCGUCAUGGUUGAUGGAGATT against SEMA4D", "median seed-adjusted z-score": "0.309 (inactive)"}
{"sequence": "GGAACAUCGAAAUCGUGUATT against DDX6", "median seed-adjusted z-score": "1.12 (active)"}
{"sequence": "GCGUGUUCGUGCACGUCUATT against MOBKL2A", "median seed-adjusted z-score": "0.268 (inactive)"}
{"sequence": "GGACAACUAUGGUAAGAAATT against TCF7L1", "median seed-adjusted z-score": "-0.251 (inactive)"}
{"sequence": "AGAGCAACAUCAACAUUAUTT against TKTL1", "median seed-adjusted z-score": "-0.495 (inactive)"}
{"sequence": "GCAGUGACCUUCAAAGUGATT against PTPRN2", "median seed-adjusted z-score": "-0.104 (inactive)"}
{"sequence": "GGCCUAUCCUGAUUCUGAUTT against RND2", "median seed-adjusted z-score": "-0.0613 (inactive)"}
{"sequence": "CAACGAUAGCUUAUCCCAATT against LPGAT1", "median seed-adjusted z-score": "0.625 (inactive)"}
{"sequence": "GCCCAGGAAAGAUAAGGCATT against PTH1R", "median seed-adjusted z-score": "-0.521 (inactive)"}
{"sequence": "CGUUGCUAGUGCUCACUUATT against FRAG1", "median seed-adjusted z-score": "-0.554 (inactive)"}
{"sequence": "AGACCGUAAUUAUCGUCCUTT against EDG1", "median seed-adjusted z-score": "-0.316 (inactive)"}
{"sequence": "GACUGGGUCUGGUAAAACATT against DHX15", "median seed-adjusted z-score": "1.36 (active)"}
{"sequence": "GAAUGCUCCUUUACCAGAATT against GRB10", "median seed-adjusted z-score": "-0.0341 (inactive)"}
{"sequence": "GUAAGCAUUUUAAUUCCAATT against CLCA3", "median seed-adjusted z-score": "0.424 (inactive)"}
{"sequence": "GGAAGGUUGCUAUAGUGGATT against SSX2IP", "median seed-adjusted z-score": "-0.0799 (inactive)"}
{"sequence": "GAGUCAACCCAUACAUUAATT against PLS1", "median seed-adjusted z-score": "-0.0715 (inactive)"}
{"sequence": "CGAGAAAUUGCACAACCGATT against NACC1", "median seed-adjusted z-score": "1.59 (active)"}
{"sequence": "GAAUAGAGGAUAUCCUUGATT against KYNU", "median seed-adjusted z-score": "0.00735 (inactive)"}
{"sequence": "CGUCAAAAGAGCCCAUAAATT against ENPP5", "median seed-adjusted z-score": "-0.0499 (inactive)"}
{"sequence": "AGACCUACACGGUACGCGUTT against THAP11", "median seed-adjusted z-score": "-1.36 (active)"}
{"sequence": "GGACAAUAGACUUUAGAGATT against NCALD", "median seed-adjusted z-score": "0 (inactive)"}
{"sequence": "GGUUAUCAAUGACGAGCAATT against EP400", "median seed-adjusted z-score": "1.83 (active)"}
{"sequence": "GGCUAGUGAUAUACUAUAUTT against RPS6KA6", "median seed-adjusted z-score": "-0.0821 (inactive)"}
{"sequence": "GAAUGAGUUUUGUCAUGGATT against SUV39H2", "median seed-adjusted z-score": "-0.279 (inactive)"}
{"sequence": "CGAGAGGGCUGUUUCCAAATT against LIMS3", "median seed-adjusted z-score": "-0.078 (inactive)"}
{"sequence": "GAGCAGAACCGCAUCAUAUTT against UCN", "median seed-adjusted z-score": "-0.472 (inactive)"}
{"sequence": "UUCUCUCCCUAAUAAAAAUTT against AVPR2", "median seed-adjusted z-score": "-0.262 (inactive)"}
{"sequence": "GCCCAGAAGUUUAGGGAAATT against TAP1", "median seed-adjusted z-score": "-0.506 (inactive)"}
{"sequence": "GAUGAUUACAUAUCAGAGATT against ZNF630", "median seed-adjusted z-score": "-0.533 (inactive)"}
{"sequence": "CAACAGCACCAGUUUGACATT against NAGLU", "median seed-adjusted z-score": "-0.526 (inactive)"}
{"sequence": "GCAUCUCAAUAUCAACAAUTT against LINGO2", "median seed-adjusted z-score": "0.123 (inactive)"}
{"sequence": "GAUGAUAUUUAUUCACCAATT against ZBTB25", "median seed-adjusted z-score": "0 (inactive)"}
{"sequence": "CGAUCAAUGUUAGAAGUUATT against ACTR2", "median seed-adjusted z-score": "0.548 (inactive)"}
{"sequence": "CUUUAACUGGGAUCACUGUTT against FOLR3", "median seed-adjusted z-score": "0 (inactive)"}
{"sequence": "GAAACAUCUGGUGCUAUUATT against KREMEN2", "median seed-adjusted z-score": "-0.0883 (inactive)"}
{"sequence": "AAUCAGAUCAAAAACAUAATT against TNFRSF10C", "median seed-adjusted z-score": "0 (inactive)"}
{"sequence": "CUAUAAAUGUAAACGAUGUTT against ZNF442", "median seed-adjusted z-score": "1.06 (active)"}
{"sequence": "GCAAACCGGUUAAUCAAGATT against GGA2", "median seed-adjusted z-score": "-0.142 (inactive)"}
{"sequence": "GCCUAUGAUUUAGGACUAATT against MNDA", "median seed-adjusted z-score": "0.232 (inactive)"}
{"sequence": "GGAGUAGAUUUUAGCAUAATT against TNKS2", "median seed-adjusted z-score": "0.0545 (inactive)"}
{"sequence": "CCCAGAAGAUGACCACUCATT against PDXDC1", "median seed-adjusted z-score": "0.665 (inactive)"}
{"sequence": "CCACCCUUCCGAGACAUGATT against TOP3B", "median seed-adjusted z-score": "-1.11 (active)"}
{"sequence": "GCAGCUUCAUAACCGAAGATT against PARP1", "median seed-adjusted z-score": "-0.0913 (inactive)"}
{"sequence": "GGAGGUUCAGAAGCACCUATT against PACSIN2", "median seed-adjusted z-score": "0.73 (inactive)"}
{"sequence": "CCUUUUUGCUGGACACUGUTT against PLEKHF1", "median seed-adjusted z-score": "0.055 (inactive)"}
{"sequence": "CAGUGACCUGCUUCCCUCATT against PROP1", "median seed-adjusted z-score": "0.303 (inactive)"}
{"sequence": "GAUGACUUUUGAUAGUGAATT against ODC1", "median seed-adjusted z-score": "-1.64 (active)"}
{"sequence": "CCAGAGCAAAGGCUAUGAATT against ZNF350", "median seed-adjusted z-score": "0.133 (inactive)"}
{"sequence": "GCAAAGUGCCGAAACAAGATT against ATF3", "median seed-adjusted z-score": "-0.000485 (inactive)"}
{"sequence": "AGUUGUUGGAAUGACCUUATT against CLEC5A", "median seed-adjusted z-score": "-1.07 (active)"}
{"sequence": "GGCCUUACCCUAAAUCGAATT against RARB", "median seed-adjusted z-score": "0.409 (inactive)"}
{"sequence": "GAUCGAUAUCUUUACAAGATT against SLK", "median seed-adjusted z-score": "0.0479 (inactive)"}
{"sequence": "GGCGAAAAAUUGCUACCGATT against PSMC2", "median seed-adjusted z-score": "-1.96 (active)"}
{"sequence": "GCUAAAGAGAGAUAUGGAATT against DARS", "median seed-adjusted z-score": "0 (inactive)"}
{"sequence": "GCUUCAAUGAGACAACCCUTT against IP6K2", "median seed-adjusted z-score": "-0.193 (inactive)"}
{"sequence": "GCCUAGAGGUUUGCCCUGATT against ATHL1", "median seed-adjusted z-score": "0 (inactive)"}
{"sequence": "GCACCCACGUCAUCCCUAATT against GRIN1", "median seed-adjusted z-score": "-0.137 (inactive)"}
{"sequence": "GCCUCACCGUCUAUGUACATT against CD200", "median seed-adjusted z-score": "-0.0135 (inactive)"}
{"sequence": "CAAGAUCCAGGACACCAAATT against MAP4K1", "median seed-adjusted z-score": "0 (inactive)"}
{"sequence": "CAAGAAGCAUUAUUACGAUTT against PPIL2", "median seed-adjusted z-score": "-0.467 (inactive)"}
{"sequence": "GCAGCUUAGGAACAGCAGATT against THOC4", "median seed-adjusted z-score": "-1.54 (active)"}
{"sequence": "GGAAAGGAAUGGUCACGAATT against ZNF321", "median seed-adjusted z-score": "-0.642 (inactive)"}
{"sequence": "GGAGGCUUCUUUAUGAAUUTT against FXYD4", "median seed-adjusted z-score": "-0.0447 (inactive)"}
{"sequence": "CCGCGAUCAUAGACCUAGATT against FOXO4", "median seed-adjusted z-score": "-0.0576 (inactive)"}
{"sequence": "GAUCAACUGUGGAAAUAUUTT against KISS1R", "median seed-adjusted z-score": "-0.299 (inactive)"}
{"sequence": "GGACGGAAAACAGUCUUAATT against OAS2", "median seed-adjusted z-score": "0.0758 (inactive)"}
{"sequence": "CCAGCACGUUGGAAGACCATT against ZNF808", "median seed-adjusted z-score": "0.138 (inactive)"}
